Measured values reported in PubChem BioAssay (Tox21).
A number with no mark means an inactive call. Active and inactive are the calls of the source. Calls follow the shape of the dose curve; as a rule, active = well fitted curve in the direction sought with a large enough effect in the repeat runs; inconclusive = weak or mixed curves; inactive = flat fitted curve, though single readings scatter.

assay: qHTS assay to test for compound auto fluorescence at 460 nm (blue) in HepG2 cell free culture (AID 720685); conditions: Cell-free culture medium, blue autofluorescence 405/460 nm; series mostly up to 91.3 µM; fluorescence, % of fluorescent control: at the top concentration
From the text: U.S. Tox21 Program National Center for Advancing Translational Sciences [NCATS] NIH Chemical Genomics Center [NCGC] U.S. Environmental Protection Agency [EPA] National Institutes of Environmental Health Sciences [NIEHS] National Toxicology Program [NTP] U.S. Food and Drug Administration [FDA] Tox21 Assay Overview: Compound auto fluorescence often interferes with screening of the compound library against various biological targets and signaling pathways. Some of these compounds may have fluorophoric properties. Such properties may interfere with the assay outputs resulting in false positives and/or negatives. To decrease such complications and ensure the compound activities are relevant in terms of biological response, the Tox21 10K compound library was screened for auto fluorescence. From the fluorophores used as reporter signals in our screening assays, the auto fluorescence equivalencies of compounds against three fluorophores have been evaluated: Triamterene, Fluorescein and Rose Bengal sodium for blue, green and red fluorescence, respectively. The fluorescence intensities were measured using Excitation/Emission wavelengths at 405/460nm, 485/535nm and 540/590nm for blue, green and red labels, respectively. This assay includes the blue fluorescence data.
Tox21 Assay Protocol Summary: 5 uL of culture medium (MEM containing 10% FBS) per well was dispensed into black wall/clear bottom 1536-well plates using a Multidrop Combi Dispenser (ThermoFisher Scientific, Waltham, MA). After 23 nL compound or DMSO vehicle was transferred into assay plate by a pintool work station (Kalypsys, San Diego, CA), fluorescence intensities in the assay plates were measured by an Envision (PerkinElmer, Shelton, CT) plate reader using three labels for measuring blue, green and red fluorescence at […] 460, 535 and 590nm respectively.
% is scaled to controls: 0 for no effect and ±100 for the full control effect.

SMILES | fluorescence, % of fluorescent control | Potency
CC(COc1ccc(C(C)(C)C)cc1)OS(=O)OCCCl (stereo not given) | 0.006% | –
COCc1c(C(C)C)nc(C(C)C)c(/C=C/[C@@H](O)C[C@@H](O)CC(=O)O)c1-c1ccc(F)cc1 | 0.06% [at 46 µM] | –
CN(C)CCOC1=Cc2ccccc2Sc2ccc(Cl)cc21 | -0.0112% [at 46 µM] | –
CN1CCN(CCCN2c3ccccc3Sc3ccc(S(=O)(=O)N(C)C)cc32)CC1 | 0.208% [at 18.6 µM] | –
ON(Cc1ccccc1)Cc1ccccc1 | 0.0802% | –
Nc1ccc(C(=O)OCCCOC(=O)c2ccc(N)cc2)cc1 | 0.0296% | –
CC(CCO)CCc1ccccc1 (stereo not given) | 0.117% | –
Cc1cc(S(=O)(=O)O)ccc1N=Nc1c(O)ccc2ccccc12 | -0.851% | –
CC(C)CCCCCCOC(=O)CCCCC(=O)OCCCCCCC(C)C | -0.0688% | –
Fc1ccccc1[C@@H](F)COC1CCC(Nc2ncnc3[nH]ncc23)CC1 (stereo not given in full) | -0.0665% | –
CC(C)c1nnc2ccc(-c3ocnc3-c3cc(F)ccc3F)cn12 | 0.178% | –
Cc1nccn1-c1ccc(Sc2cccc(C3(C(N)=O)CCOCC3)c2)cc1 | -0.19% | –
COc1cc2[nH]c(=O)[nH]c(=O)c2cc1OC | -0.0173% [at 18.6 µM] | –
CC1=CC(=O)CC(C)(C)C1(O)/C=C/C(C)=C\C(=O)O (stereo not given) | 0.0272% | –
CCCCCC=CCC=CCCCCCCCC(=O)OCC | 0.038% [at 46 µM] | –
C[Si]1(C)O[Si](C)(C)O[Si](C)(C)O1 | 0.0359% | –
c1cnc2c(n1)CCCC2 | -0.0075% | –
CCN(Cc1cccc(S(=O)(=O)O)c1)c1ccc(C(=C2C=CC(=[N+](CC)Cc3cccc(S(=O)(=O)[O-])c3)C=C2)c2ccccc2)cc1 | 1.3% | –
CCCCOC(=O)CCS | -0.0326% | –
COC(=O)CC(=O)C(C)(C)C | 0.205% | –

SMILES | fluorescence, % of fluorescent control | Potency
c1cc[c]([Bi]([c]2ccccc2)[c]2ccccc2)cc1 | 0.0188% | –
CCn1cc(C(=O)O)c(=O)c2cc(F)c(N3CCNCC3)nc21 | -0.0969% [at 18.6 µM] | –
CC1=NN(c2ccc(C(=O)O)cc2)C(=O)C1 | 0.0239% | –
COC(OC)(C(=O)c1ccccc1)c1ccccc1 | -0.0299% | –
C=CCOC(=O)/C=C\C(=O)OCC=C | -0.0221% [at 95.7 µM] | –
CCNC(=O)N1CCN(CCCC(c2ccc(F)cc2)c2ccc(F)cc2)CC1 | -0.167% [at 46 µM] | –
CCC(C)(O)CCC=C(C)C (stereo not given) | -0.012% | –
Cc1cc(O)c(C(C)C)cc1Cl | – | inactive
Nc1ccc(S(=O)(=O)O)c(N)c1 | 1.71% | –
O=C(O)Cc1ccc(-c2ccccc2)cc1 | -0.109% [at 18.6 µM] | –
Nc1nc(Cl)nc2c1ncn2[C@@H]1O[C@H](CO)[C@@H](O)[C@@H]1F | 0.0405% [at 46 µM] | –
CCC(C)=O | -0.18% | –
CO[C@H]1C=CO[C@@]2(C)Oc3c(C)c(O)c4c(O)c(c5c(c4c3C2=O)=NC2(CCN(CC(C)C)CC2)N=5)NC(=O)/C(C)=C\C=C/[C@H](C)[C@H](O)[C@@H](C)[C@@H](O)[C@@H](C)[C@H](OC(C)=O)[C@@H]1C | – | inactive
CC1(C)O[C@@H]2C[C@H]3[C@@H]4CCC5=CC(=O)C=C[C@]5(C)[C@H]4[C@@H](O)C[C@]3(C)[C@]2(C(=O)CO)O1 | -0.0534% [at 46 µM] | –
NC(=O)N(O)[C@@H]1C=C[C@H](Oc2cccc(Oc3ccc(F)cc3)c2)C1 | 0.223% | –
COC(=O)[C@@H]1CC2=CC(=O)CC[C@]2(C)[C@@]23O[C@@H]2C[C@@]2(C)[C@@H](CC[C@@]24CCC(=O)O4)[C@H]13 | -0.0619% [at 46 µM] | –
Oc1ccc(Nc2ccccc2)cc1 | 0.0716% | –
CC(C)(CCl)c1ccccc1 | -0.0577% | –
Cc1cc(C(=C2C=CC(=Nc3ccc(S(=O)(=O)O)cc3S(=O)(=O)O)C=C2)c2ccc(Nc3ccc(S(=O)(=O)O)cc3)cc2)ccc1N | 1.2% | –
NCC1CCCC(CN)C1 (stereo not given) | -0.103% | –
